# Reference: paper PMC5540273 (PLoS ONE, 2017)
# Legend:
# PIK4CB = tested on: T1, PIK4CB
# T1 construct: gene PI4KB
# PKAC-alpha = tested on: T2, PKAC-alpha
# T2 construct: gene PRKACA
# PKAC-beta = tested on: T3, PKAC-beta
# T3 construct: gene PRKACB
# 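Further: kd values determined as follow-up on hits from a single-replicate KINOMEscan panel screen.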
compound,measurement,setting,value
CNc1nccc(-c2c(-c3ccc(F)cc3)ncn2CCCN2CCOCC2)n1 [SB-222516],Kd,PAK2,> 10 µM
same,Kd,PIM3,> 10 µM
Oc1ccc2ncnc(Nc3ccc(OCc4ccccc4)cc3)c2c1 [GI262866],Kd,PAK3,> 10 µM
CCCc1ccc(S(=O)(=O)NC2CCN(c3ccnc(Nc4ccc(OC)cc4)n3)C2)cc1 (centres unmarked) [GSK1379737],Kd,PAK3,> 10 µM
Cc1ccc(C)c(NC(=O)NCCNc2ccnc(Nc3ccc(F)cc3)n2)c1 [GSK1379878],Kd,PAK6,> 10 µM
c1ccc(-c2ccc3c(-c4ccnc(Nc5ccc6c(c5)OCCO6)n4)cnn3n2)cc1 [GW818941],Kd,PAK6,> 10 µM
Cl.Cn1ccc(-c2cccc(Nc3ccnc4cc(-c5nccs5)ccc34)c2)n1 [GW525701],Kd,PAK7,> 10 µM
CC(C)(C)c1ccc(-n2cnc3c(N)ncnc32)cc1 [SKF-97263],Kd,PIK3C2B,8.3 µM
same,Kd,PIK3CA,> 10 µM
same,Kd,PIK3CG,2400 nM
CSc1nn2c(=O)cc(N3CCOCC3)nc2n1Cc1cccc(Cl)c1Cl [GSK2347225],Kd,PIK3C2B,0.36 µM
same,Kd,PIK3CB,0.8 nM
same,Kd,PIK3CD,240 nM
O=c1cc(N2CCOCC2)nc2n(Cc3cccc(Cl)c3)ccn12 [GSK2296823],Kd,PIK3CB,15 nM
O=C(Nc1ccccc1F)NC1CCN(c2ccnc(Nc3ccc(F)cc3)n2)C1 (centres unmarked) [GSK1379722],Kd,PIK4CB,> 10 µM
O=C(c1ccc(-c2cc(-c3c[nH]nc3-c3ccccn3)ccn2)cc1)N1CCCC1 [GW792479],Kd,PIM1,> 10 µM
Nc1nc(-c2ccccn2)c(-c2ccnc3ccccc23)s1 [GW548057],Kd,PIP5K1C,> 10 µM
COc1cc2c(Nc3cccc(NC(=O)c4ccccc4)c3)ncnc2cc1OCCCN1CCOCC1 [GSK223810],Kd,PKAC-alpha,> 10 µM
C[C@@H]1CCN(C(=O)CO)C[C@@H]1N(C)c1ncnc2[nH]ccc12,Kd,PKAC-beta,> 10 µM
same,Kd,PKMYT1,> 10 µM
